Assay outcomes from PubChem BioAssay.
The list is not random: actives were taken first. Their share in the collection is about 10%.
Gal4-VP16 FLuc: Gal4-VP16 reporter inhibition counter-screen; Drosophila S2 Gal4-VP16 UAS-luciferase, luminescence, 20 h; Potency, µM (titrated, usually from 53.6 µM), inactives show at the top dose activity, negative = inhibition, hits mostly inhibitors; 310,000 tested, 3.5% active;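 also: Gal4-VP16 expression switched on by copper sulfate through the metallothionein promoter; % is scaled to controls: 0 for no effect and ±100 for the full control effect; nearly all actives have a fitted effect of over 50% in size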
KB-V1 cytotox: KB-V1 MDR subline cytotoxicity; AID 1347076; Potency, µM (top dose mostly 46.1 µM), hits mostly cytotoxic; 400,000 tested, 3.4% active; KB-V1 MDR cells viability, CellTiter-Glo, 72 h; also: % is scaled to controls: 0 for no effect and ±100 for the full control effect; nearly all actives have a fitted effect of over 60% in size
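Potencies derive from concentration-effect curves fitted to normalized luminescence (CellTiter-Glo) of KB-V1 cells treated for 72 h at 37 degrees C in phenol-red-free DMEM containing 10% FBS.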
RORg inh: ROR gamma (mouse) transcription inhibition. P51450. Drosophila S2 Gal4-RORgamma UAS-luciferase reporter, 20 h. Potency, µM (titrated, usually from 53.6 µM), inactives show top-dose activity change, negative = inhibition, most hits filed as inhibitors. 310,000 tested, 5.4% active. AID 2551; also: % is scaled to controls: 0 for no effect and ±100 for the full control effect; nearly all actives have a fitted effect of over 60% in size
Target sequence (P51450 whole entry, looked up, the tested form may be a part): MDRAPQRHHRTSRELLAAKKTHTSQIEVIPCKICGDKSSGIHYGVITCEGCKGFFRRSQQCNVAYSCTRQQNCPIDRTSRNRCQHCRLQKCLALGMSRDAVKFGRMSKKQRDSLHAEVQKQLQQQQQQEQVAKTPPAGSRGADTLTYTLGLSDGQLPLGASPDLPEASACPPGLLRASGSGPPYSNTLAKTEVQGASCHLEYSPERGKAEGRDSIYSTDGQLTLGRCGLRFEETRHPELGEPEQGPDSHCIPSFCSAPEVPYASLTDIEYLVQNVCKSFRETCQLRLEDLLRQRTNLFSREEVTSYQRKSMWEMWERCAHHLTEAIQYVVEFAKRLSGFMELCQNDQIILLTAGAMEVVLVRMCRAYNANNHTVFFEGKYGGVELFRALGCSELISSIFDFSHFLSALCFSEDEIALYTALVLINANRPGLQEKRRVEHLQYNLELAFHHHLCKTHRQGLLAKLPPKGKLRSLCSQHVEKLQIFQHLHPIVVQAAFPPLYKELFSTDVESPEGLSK
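Drosophila Schneider cells stably carrying a metallothionein-driven Gal4 DBD–ROR gamma fusion and a UAS-Photinus luciferase reporter were exposed to compound for 1 hr, then induced with copper sulfate (700 uM final) for 20 hr at ambient temperature before luminescence reading.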
SW480 rerep: inducers of DNA re-replication in SW480 colon cancer cells; SW480 DNA re-replication, Hoechst DNA content imaging, 48 h; Potency, µM (titrated, usually from 46.1 µM), for inactives: at the highest dose re-replication activation, hits mostly activators; 340,000 tested, 1.8% active; AID 624297; also: % of control where 0% means no effect; nearly all actives have a fitted effect of over 55% in size
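Compounds, transferred as 23 nL by pin tool, were incubated with cells for 48 hr; DNA content per nucleus was then quantified by Hoechst staining and fluorescence plate imaging.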
MCF10A rereplic: induces DNA re-replication in MCF 10a normal breast cells | MCF 10A DNA re-replication, Hoechst nuclear intensity, 48 h | Potency, µM (highest dose often 46.1 µM), inactives show at the highest dose activity, positive = re-replication, usual class: activators | 350,000 tested, 2.9% active; also: % of control where 0% means no effect; nearly all actives have a fitted effect of over 50% in size
KB-3-1 tox: KB-3-1 parental cell cytotoxicity | AID 1347075 | 400,000 tested, 1.4% active | Potency, µM (titrated, usually from 46.1 µM), most hits filed as cytotoxic | KB-3-1 viability, CellTiter-Glo ATP luminescence, 72 h; also: % is scaled to controls: 0 for no effect and ±100 for the full control effect; nearly all actives have a fitted effect of over 60% in size
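Parental KB-3-1 adenocarcinoma cells in phenol-red-free DMEM with 10% FBS were pin-treated with compounds at several concentrations, incubated 72 h at 37 °C, and viability read by CellTiter-Glo luminescence; concentration-effect curves were fitted after normalization.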
Active calls of the source: *; [ ] = another dose, or the depositor's remark. Calls follow the shape of the dose curve; as a rule, active = well fitted curve in the direction sought with a large enough effect; inconclusive = small, poorly fitted or top-dose-only effect, or another doubt; inactive = no such curve, though single readings can be large; an effect the other way counts as inactive or inconclusive. Potency is read from the fitted curve at half-maximal effect.

How did Oc1ccc(-c2nc(-c3ccc(O)c(O)c3)cs2)cc1 do in these assays?
Gal4-VP16 FLuc: -2%; KB-V1 cytotox: 2.1µM*; RORg inh: 8%; SW480 rerep: 1.5µM*; MCF10A rereplic: inconclusive; KB-3-1 tox: 0.52µM*

How did CC1=C(C(N)=O)N2C(=O)[C@@H](NC(=O)Cc3ccccc3)C2SC1 (stereo not given in full) do in these assays?
Gal4-VP16 FLuc: 6%; RORg inh: 14%

What do the screens show for `Cc1oc2c(c1C(=O)N1CCC(C)CC1)C(=O)c1ccccc1C2=O`?
Gal4-VP16 FLuc: inconclusive; KB-V1 cytotox: 18µM*; RORg inh: 7.9µM*; SW480 rerep: 12µM*; MCF10A rereplic: 18%; KB-3-1 tox: 21µM*

Results for Cc1cc(C)c(NC(=S)N(C)C)c(C)c1 ?
Gal4-VP16 FLuc: 5%; KB-V1 cytotox: inactive; RORg inh: -7%; SW480 rerep: -23%; MCF10A rereplic: 1%; KB-3-1 tox: inactive

What do the screens show for `COc1ccc(NC(=O)NNC(=O)c2cc(C3CC3)nc3ccccc23)c(OC)c1`?
Gal4-VP16 FLuc: -4%; KB-V1 cytotox: inactive; RORg inh: inconclusive; SW480 rerep: 0%; MCF10A rereplic: -7%; KB-3-1 tox: inactive

What do the screens show for `O=C(Nc1ccc2nc3n(c(=O)c2c1)CCCC3)c1cccc(F)c1`?
Gal4-VP16 FLuc: -1%; KB-V1 cytotox: inactive; RORg inh: 25%; SW480 rerep: -8%; MCF10A rereplic: -4%; KB-3-1 tox: inactive

What do the screens show for `Oc1c(Cl)cc(Cl)c2c1NCCC2`?
Gal4-VP16 FLuc: 5µM*; KB-V1 cytotox: inconclusive; RORg inh: 3.2µM*; SW480 rerep: inconclusive; MCF10A rereplic: inconclusive; KB-3-1 tox: inactive

How did Cc1cc(NC(=O)CSc2ccc(-c3nc4cc(C)c(C)cc4[nH]3)cn2)no1 do in these assays?
Gal4-VP16 FLuc: -16%; KB-V1 cytotox: inconclusive; RORg inh: -5%; SW480 rerep: inconclusive; MCF10A rereplic: 0.18µM*; KB-3-1 tox: inactive

How did Cc1ccc2[nH]c(=O)c(C(c3nnnn3Cc3ccccc3)N3CCc4ccccc43)cc2c1 (stereo not given) do in these assays?
Gal4-VP16 FLuc: 15%; KB-V1 cytotox: inconclusive; RORg inh: 0%; SW480 rerep: inconclusive; MCF10A rereplic: 16%; KB-3-1 tox: inactive

How did CCOC(=O)c1cc(-c2ccccc2)n[nH]1 do in these assays?
Gal4-VP16 FLuc: -2%; KB-V1 cytotox: inactive; RORg inh: -21%; SW480 rerep: -1%; MCF10A rereplic: 1%; KB-3-1 tox: inactive

How did O=C(CCCOc1ccccc1)NC(=S)Nc1ccccc1 do in these assays?
Gal4-VP16 FLuc: inconclusive; KB-V1 cytotox: inactive; RORg inh: 10µM*; SW480 rerep: 11%; MCF10A rereplic: 2%; KB-3-1 tox: inactive

How did Cc1cc(/C=C2\SC(=S)N(C)C2=O)c(C)n1-c1ccccc1O do in these assays?
KB-V1 cytotox: inconclusive; SW480 rerep: 12µM*; MCF10A rereplic: 13µM*; KB-3-1 tox: inconclusive

What do the screens show for `O=C(COC(=O)c1ccc(Cl)c(Cl)c1)Nc1cccnc1Cl`?
Gal4-VP16 FLuc: -10%; KB-V1 cytotox: inactive; RORg inh: 22%; SW480 rerep: -88%; MCF10A rereplic: 3%; KB-3-1 tox: inactive

What do the screens show for `Cc1c(C(=O)Nc2ccc(-c3nnc4n3CCCCC4)cc2)oc2ccc(Br)cc12`?
Gal4-VP16 FLuc: -11%; KB-V1 cytotox: 8.2µM*; RORg inh: 16%; SW480 rerep: -15%; MCF10A rereplic: 5%; KB-3-1 tox: inactive

What do the screens show for `CCOc1ccc(OCC)c(-c2c(=O)n(OCc3ccccc3C(=O)OC)c3ccccc3[n+]2[O-])c1`?
Gal4-VP16 FLuc: -1%; KB-V1 cytotox: 3.7µM*; RORg inh: 20%; SW480 rerep: 0%; MCF10A rereplic: 4%; KB-3-1 tox: inactive

How did COc1cc(OC)c(NC(=S)NCc2ccc(F)cc2)cc1Cl do in these assays?
Gal4-VP16 FLuc: -27%; KB-V1 cytotox: inactive; RORg inh: inconclusive; SW480 rerep: 1%; MCF10A rereplic: -3%[9.22 µM]; KB-3-1 tox: inactive
